Assay results: PubChem BioAssay (NCATS)
Records with an inconclusive call do not appear. A call without a number means that no potency is given here. Activity calls are given as the source filed them. The call rests on the fitted dose curve; in most records, active means well fitted cell-killing curve with a large enough effect; inconclusive means small, poorly fitted or top-dose-only effect, or effect the other way; inactive means no such curve, though single readings can be large or run the other way.

experiment: Cell Viability - LYMP2-005 (AID 967); settings: LYMP2-005 lymphoblastoid cell viability; series mostly up to 92.2 µM
Description: NIH Chemical Genomics Center [NCGC]
NIH Molecular Libraries Screening Centers Network [MLSCN]
National Institutes of Environmental Health Sciences [NIEHS]
National Toxicology Program [NTP]
We have developed a 1536-well cell-based assay for quantitative high throughput screening (qHTS) against a number of cell lines to determine in vitro cytotoxicity of small molecules. This particular assay uses a human lymphoblastoid cell line (LYMP2-005) purchased from Coriell Institute for Medical Research.
NCGC Assay Protocol Summary:
The CellTiter-Glo luminescent cell viability assay (Promega) is a homogeneous method to measure the number of viable cells in culture. The end point readout of this assay is based on quantitation of intracellular ATP, an indicator of metabolic activity, using the luciferase reaction. Luciferase catalyzes the oxidation of beetle Luciferin to oxyluciferin and light in the presence of ATP. The luminescent signal is proportional to amount of ATP present.
Using the CellTiter-Glo luminescent cell viability assay, the amount of cellular ATP was measured in the lymphoblastoid cell line with complete culture medium following compound treatment for 24 hours. The assay was performed in opaque white Kalypsys 1536-well plates. In the screen, tetraoctylammonium bromide was used as positive control. Library compounds were measured for their ability to cause acute toxicity in the cell line, as reflected by a decrease in intracellular ATP levels, in a concentration-dependent manner. […] AC50 values were determined from concentration-response data modeled with the standard Hill equation.
qHTS protocol for CellTiter Glo lymphoblastoid cellular assay
[Step] [Parameter] [Value] [Description]
1. Reagent; 5 uL; 2500 lymphoblastoid cells/well
2. Time; 5 hr; 37 C incubation
4. Controls; 23 nL; Tetraoctylammonium bromide 6.4pM to 92 uM
5. Time; 24 hr; 37 C incubation
6. Reagent; 5 uL; CellTiter Glo reagent
7. Time; 30 min; Room Temperature
8. Detection; Luminescence; Viewlux plate reader
Keywords: cell viability, cytotoxicity, lymphoblastoid cell line, luminescence, NTPHTS, NTPHTS_NCGC, NIEHS, DSSTox, MLSMR, MLSCN, NIH Roadmap, qHTS, NCGC
Potency means the concentration at half of the fitted maximal effect.

Row | SMILES | Potency
1 | CN1[C@H]2CC(OC(=O)[C@H](CO)c3ccccc3)C[C@H]1[C@H]1O[C@H]12 (stereo partly specified) | inactive
2 | O=C(O)C1C(C(=O)O)C2(Cl)C(Cl)=C(Cl)C1(Cl)C2(Cl)Cl (stereo unspecified) | inactive
3 | O=Nc1ccc(Nc2ccccc2)cc1 | 10 µM (active)
4 | N#CSCSC#N | 5.01 µM (active)
5 | OC(c1ccc(Cl)cc1)(c1ccc(Cl)cc1)C(Cl)(Cl)Cl | inactive
6 | O=[N+]([O-])c1cc(C(F)(F)F)cc([N+](=O)[O-])c1Cl | inactive
7 | Nc1ccc(-c2ccc(N)c(O)c2)cc1O | 50.1 µM (active)
8 | FC(F)(F)c1ccc(Cl)cc1 | inactive
9 | C(=NC1CCCCC1)=NC1CCCCC1 | inactive
10 | O=[N+]([O-])C(Br)Br | 25.1 µM (active)
11 | CC(C)CC(C)Nc1ccc(Nc2ccccc2)cc1 (stereo unspecified) | 31.6 µM (active)
12 | C[C@@H]1CC[C@@]2(OC1)O[C@H]1[C@@H](O)[C@H]3[C@@H]4CC[C@H]5C[C@@H](O[C@@H]6O[C@H](CO)[C@H](O[C@@H]7O[C@H](CO)[C@@H](O)[C@H](O[C@@H]8OC[C@@H](O)[C@H](O)[C@H]8O)[C@H]7O[C@@H]7O[C@H](CO)[C@@H](O)[C@H](O[C@@H]8O[C@H](CO)[C@@H](O)[C@H](O)[C@H]8O)[C@H]7O)[C@H](O)[C@H]6O)[C@H](O)C[C@]5(C)[C@H]4CC[C@]3(C)[C@H]1[C@@H]2C | 15.8 µM (active)
13 | O=C1C2(Cl)C3(Cl)C4(Cl)C(Cl)(Cl)C5(Cl)C3(Cl)C1(Cl)C5(Cl)C24Cl (stereo unspecified) | 39.8 µM (active)
14 | Oc1c(Br)c(Br)c(Br)c(Br)c1Br | inactive
15 | CC(=O)[O-].CC(=O)[O-].O.O.[Cd+2] | 31.6 µM (active)
16 | O=C(CCl)c1ccccc1 | 10 µM (active)
17 | N#CC(Cl)Cl | inactive
18 | c1ccc2cc3c(cc2c1)-c1cccc2cccc-3c12 | inactive
19 | Clc1ccc(C(c2ccc(Cl)cc2)C(Cl)Cl)cc1 | inactive
20 | CC/C(=C(\c1ccccc1)c1ccc(OCCN(C)C)cc1)c1ccc(O)cc1 | 50.1 µM (active)
21 | C#CCO | inactive
22 | CCCCCCCCn1sccc1=O | 3.98 µM (active)
23 | Nc1ccccc1C(=O)OCCc1ccccc1 | inactive
24 | CN(C)c1ccc(N=O)cc1 | 0.794 µM (active)
25 | C=CC(=O)OCC(CO)(COC(=O)C=C)COC(=O)C=C | 2.51 µM (active)
26 | ClC1=C(Cl)C2(Cl)C3C(Cl)C(Cl)CC3C1(Cl)C2(Cl)Cl (stereo unspecified) | inactive
